The panel holds about 83,000 compounds, 20% with a hit somewhere; the sample as a whole holds those more often.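 The test compound was applied at a single concentration to cells in 96-well plates for 48 hours, and percent growth was recorded.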 A number with no mark means an inactive call. The source made the active and inactive calls. The calls were made as follows: active = growth percent below 10; inactive = the rest.

The values below come from PubChem BioAssay (NCI).

Some test systems named below: NCI-H23 lung; NCI-H226 lung; NCI-H322M lung; HOP-62 NSCLC; NCI-H460 lung; HOP-92 NSCLC; NCI-H522 lung; A549/ATCC NSCLC; 786-0 renal; COLO 205 colon.
What all share (test): NCI-60 one-dose screen, 48 h (100 = growth as untreated, 0 = no growth, -100 = all killed)
Conditions in all cases: 10 µM unless noted

On to `O=c1c2ccccc2sc2c(NCCCNCCO)nc3ccccc3c12`, for which the growth is 50% in the assay with NCI-H23 lung; 44.4% in the assay on NCI-H226 lung; 65.8% with NCI-H322M lung; 36.5% in the assay on HOP-62 NSCLC; -33.5% (active) with NCI-H460 lung; -1.63% (active) in the assay with HOP-92 NSCLC. Besides, the growth in the assay on NCI-H522 lung was 20.9%; in the assay on A549/ATCC NSCLC, 25.9%; in the assay with 786-0 renal, 41.3%; in the assay on COLO 205 colon it was -78.9% (active).
Regarding `COc1ccc(Cl)cc1NC(=O)c1cc2c(n1C)-c1nc(NC(=O)C(C)C)sc1CC2`, the growth was 89.4% with NCI-H23 lung; 61.3% with NCI-H226 lung; 99.1% with NCI-H322M lung; 85.7% in the assay with HOP-62 NSCLC; 94% in the assay on NCI-H460 lung; 91% in the assay with HOP-92 NSCLC. Further, the growth in the assay with NCI-H522 lung was 49.9%; with A549/ATCC NSCLC, 71.5%; in the assay on 786-0 renal, 88.1%; with COLO 205 colon, 96.8%.
As to `CCCCCCCC(=O)SCC/C=C/[C@@H]1CC(=O)NCc2nc(cs2)C2=N[C@@](C)(CS2)C(=O)N[C@@H](C(C)C)C(=O)N1`, the growth is 16.5% in the assay with NCI-H23 lung; 3.64% (active) in the assay on NCI-H226 lung; 1.39% (active) with NCI-H322M lung; 12.1% in the assay with HOP-62 NSCLC; 9.84% (active) with NCI-H460 lung; -10.5% (active) in the assay on HOP-92 NSCLC. For the same compound, the growth is -27.4% (active) in the assay with NCI-H522 lung, 0.822% (active) in the assay with A549/ATCC NSCLC, 17.2% in the assay with 786-0 renal and -71.8% (active) in the assay with COLO 205 colon.
`O=C1COc2ccccc2C(=O)N1CCCCN1CCCCC1`: the growth in the assay on NCI-H23 lung was 94%; in the assay on NCI-H226 lung it was 93%; in the assay with NCI-H322M lung, 104%; in the assay with HOP-62 NSCLC, 78.2%; in the assay on NCI-H460 lung it was 104%; in the assay with HOP-92 NSCLC, 61.5%. Also, the growth with NCI-H522 lung is 71.5%; in the assay with A549/ATCC NSCLC, 96.4%; in the assay on 786-0 renal it was 82.4%; in the assay on COLO 205 colon, 87.6%.
With `Cn1c(I)c(C#C[Si](C)(C)C)c(=O)[nH]c1=O`, the growth in the assay with NCI-H23 lung was 17.9%; in the assay on NCI-H226 lung, 78.9%; in the assay with NCI-H322M lung, 115%; with HOP-62 NSCLC, 76.4%; in the assay on NCI-H460 lung, 104%; in the assay with HOP-92 NSCLC, -82.8% (active). Moreover, the growth in the assay with NCI-H522 lung is -58.7% (active); in the assay with A549/ATCC NSCLC, 86.3%; with 786-0 renal, -10.8% (active); in the assay on COLO 205 colon it was -59% (active).
As for `NS(=O)(=O)c1ccc(Nc2nc(O)c(/C=C3\C=Nc4ccccc43)s2)cc1`, the growth with NCI-H23 lung was 92%; in the assay on NCI-H226 lung it was 99.6%; in the assay on NCI-H322M lung it was 90.7%; with HOP-62 NSCLC, 97.5%; with NCI-H460 lung, 98.6%; in the assay with HOP-92 NSCLC, 114%. Moreover, the growth is 92% in the assay with NCI-H522 lung, 90.4% with A549/ATCC NSCLC, 106% with 786-0 renal and 122% in the assay with COLO 205 colon.
Turning to `CS(=O)(=O)Nc1cccc(-c2ccc3ncnc(Nc4cncc(Cl)c4)c3c2)c1`, the growth in the assay on NCI-H23 lung was 47.1%; in the assay on NCI-H226 lung it was 52.5%; with NCI-H322M lung, 19.9%; with HOP-62 NSCLC, 40.5%; in the assay with NCI-H460 lung it was 44.9%; in the assay on HOP-92 NSCLC, 11.2%. Also, the growth in the assay with NCI-H522 lung is 28.1%; with A549/ATCC NSCLC, 30.5%; in the assay on 786-0 renal, 10.1%; with COLO 205 colon it was 5.27% (active).
On to `Cc1c(C(C)(C)C)cc(C(C)(C)C)c2c1CN(C)CO2`, for which the growth with NCI-H23 lung was 102%; in the assay on NCI-H226 lung it was 111%; in the assay on NCI-H322M lung it was 105%; in the assay on HOP-62 NSCLC, 103%; in the assay on NCI-H460 lung it was 123%; in the assay with HOP-92 NSCLC, 112%. Also, the growth in the assay with NCI-H522 lung was 93.4%; with A549/ATCC NSCLC it was 111%; with 786-0 renal, 105%; with COLO 205 colon, 105%.
Turning to `CCCCN(CCCC)c1ccc(C(=N)c2ccc(N(C)C)cc2)cc1`, the growth in the assay with NCI-H23 lung is -46.1% (active); with NCI-H226 lung it was -46.4% (active); with NCI-H322M lung it was -32% (active); in the assay with HOP-62 NSCLC, -84% (active); with NCI-H460 lung, -88.5% (active); in the assay on HOP-92 NSCLC, -32.7% (active). For the same compound, the growth was -66.1% (active) with NCI-H522 lung, 3.26% (active) in the assay on A549/ATCC NSCLC, -84.4% (active) in the assay on 786-0 renal and -93.8% (active) in the assay with COLO 205 colon.
Regarding `c1ccc([Se]CCCN2CCN(CCC[Se]c3ccccc3)CC2)cc1`, the growth was 106% in the assay with NCI-H23 lung; 116% in the assay on NCI-H226 lung; 121% with NCI-H322M lung; 94.5% with HOP-62 NSCLC; 103% in the assay on NCI-H460 lung; 87.3% in the assay with HOP-92 NSCLC. The growth is 119% in the assay with NCI-H522 lung, 108% in the assay on A549/ATCC NSCLC, 96.4% in the assay with 786-0 renal and 135% in the assay with COLO 205 colon.
Regarding `COC1OCC(OS(=O)(=O)c2ccc(C)cc2)C(OC(=O)c2ccccc2)C1OC(=O)c1ccccc1` (stereo not given), the growth with NCI-H23 lung was 68.4%; with NCI-H226 lung, 68.4%; in the assay with NCI-H322M lung, 76.6%; with HOP-62 NSCLC, 42.2%; in the assay with NCI-H460 lung it was 17.4%; with HOP-92 NSCLC, 62.2%. The growth was 19% with NCI-H522 lung, 48.7% with A549/ATCC NSCLC, 42.1% in the assay with 786-0 renal and 36.4% with COLO 205 colon.
Turning to `COc1ccc(C2=NN(C(=O)COc3ccc(Cl)cc3)C(O)(c3cc(F)c(Cl)cc3Cl)C2)cc1OC` (stereo not given), the growth is 49.7% in the assay on NCI-H23 lung; 82.2% in the assay with NCI-H226 lung; 88.8% with NCI-H322M lung; 75.4% in the assay with HOP-62 NSCLC; 32.9% with NCI-H460 lung; -44.8% (active) in the assay on HOP-92 NSCLC. Further, the growth is -66.4% (active) in the assay with NCI-H522 lung, 81.3% in the assay on A549/ATCC NSCLC, -74.9% (active) in the assay on 786-0 renal and -56.6% (active) in the assay with COLO 205 colon.
On to `O=C(Nc1ccccc1F)Nc1ccccc1Cl`, for which the growth with NCI-H23 lung is 77.5%; in the assay on NCI-H226 lung it was 82.9%; in the assay with NCI-H322M lung, 103%; with HOP-62 NSCLC, 91.7%; in the assay on NCI-H460 lung, 92.4%; with HOP-92 NSCLC, 97.3%. Besides, the growth is 54.9% with NCI-H522 lung, 88.5% with A549/ATCC NSCLC, 107% in the assay on 786-0 renal and 137% with COLO 205 colon.
For `COc1ccc(-c2c(NC(=O)Nc3ccc(Cl)c(C(F)(F)F)c3)cnn2-c2ccc(S(N)(=O)=O)cc2)cc1`, the growth in the assay with NCI-H23 lung was 42.6%; in the assay on NCI-H226 lung it was 75.8%; in the assay with NCI-H322M lung, 51%; with HOP-62 NSCLC it was 53.5%; in the assay on NCI-H460 lung, 9.7% (active); in the assay with HOP-92 NSCLC, 0.848% (active). In addition, the growth in the assay with NCI-H522 lung is 43.7%; with A549/ATCC NSCLC, 39.2%; in the assay with 786-0 renal, 31.6%; in the assay on COLO 205 colon, 34.7%.
